# Source: PubChem BioAssay AID504332 (National Center for Advancing Translational Sciences (NCATS), 2011)
# Screen size: about 350,000 compounds; about 31,000 (8.9%) were called active. Roughly 15% stayed inconclusive and do not appear here. The sample holds actives, similar compounds and a random draw of the others, so the mix is not that of the screen. A number with no mark means an inactive call. Calls come from the whole dose curve; as a rule, active = well fitted inhibition curve with a large enough effect; inconclusive = small, poorly fitted or top-dose-only effect; inactive = no such curve, though single readings can be large or run the other way.
# Molecular target: Histone-lysine N-methyltransferase EHMT2 (Homo sapiens) (UniProt Q96KQ7)
# Sequence (Q96KQ7 913-1193 limits assumed): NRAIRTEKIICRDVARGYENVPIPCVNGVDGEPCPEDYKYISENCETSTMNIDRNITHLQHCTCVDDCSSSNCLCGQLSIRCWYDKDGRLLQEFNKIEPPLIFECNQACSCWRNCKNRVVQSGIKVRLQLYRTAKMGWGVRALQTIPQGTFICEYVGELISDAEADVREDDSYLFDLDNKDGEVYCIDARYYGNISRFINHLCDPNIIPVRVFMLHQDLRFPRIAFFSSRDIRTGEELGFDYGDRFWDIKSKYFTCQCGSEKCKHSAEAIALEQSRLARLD
# Assay: qHTS Assay for Inhibitors of Histone Lysine Methyltransferase G9a; note: nearly all actives have a fitted effect of over 75% in size
# Details: G9a H3K9 monomethylation, AlphaScreen, 2 h; series mostly up to 59 µM; activity, negative = inhibition: at the top concentration
# How it was run: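 Enzyme 20 nM + cpd, 15 min RT; add b-H3K9 pep 500 nM / SAM 20 uM; 2 h RT; anti-H3K9me1 Ab 0.5 ug/mL + SA donor / anti-rabbit acceptor beads 20 ug/mL each, 10 min; AlphaScreen read.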
# % is set by controls: 0 for no effect and ±100 for the full control effect; potency is the fitted concentration of half-maximal effect.
Compound,"activity, negative = inhibition",Potency
COc1cc(OC)c(C(=S)N2CCCC2)cc1OC,10.9% [at 0.501 µM],–
COc1cc(NC(=O)CCn2nc(C)cc2C)cc(OC)c1OC,7.03%,–
CCc1ccc(NC(=O)Cn2c(=O)n(CCC(=O)NCc3ccc4c(c3)OCO4)c(=O)c3ccccc32)cc1,-1.55%,–
CCO/C=C1\C(=O)N(c2ccc(OCC)cc2)C(=O)c2ccccc21,–,31.6 µM (active)
CCOC(=O)c1ccc(N2C(=O)c3n[nH]c(-c4ccco4)c3C2c2ccc(O)cc2)cc1 (stereo unspecified),–,17.8 µM (active)
CC(C)C(c1nnnn1C1CCCCC1)N1CCN(C(=O)c2ccco2)CC1 (stereo unspecified),8.41% [at 102 µM],–
CCOC(=O)c1ccc(NC(=O)CC2C(=O)N(c3ccccc3)C(=O)N2Cc2cccs2)cc1 (stereo unspecified),3.95%,–
N#C/C(=C/c1ccc(N2CCOCC2)o1)C(=O)N1CCOCC1,–,7.94 µM (active)
CN(CC(=O)NC1CCN(Cc2ccccc2)CC1)S(=O)(=O)c1ccc(Cl)s1,-1.26% [at 2.33 µM],–
CCN(CC)S(=O)(=O)c1ccc2c(c1)N(CC(=O)NCc1ccccc1)C(=O)CS2,7.17%,–
O=C(Cn1cc(SCc2ccccc2)c2ccccc21)N1CCCCC1,-8.44%,–
O=c1c2ccccc2ncn1/N=C/c1ccccc1,8.52% [at 102 µM],–
Cc1ccc(CNC(=O)Cn2c(=O)ccc3cc(S(=O)(=O)N4CCCC4)ccc32)cc1,16.7%,–
O=C(Nc1ccc(S(=O)(=O)N2CCc3ccccc3C2)cc1)c1ccccc1,46.5% [at 12.7 µM],–
CCc1nn(CC(=O)N2CCN(c3cccc(C(F)(F)F)c3)CC2)c(=O)c2cc3occc3n12,2.68%,–
CCSc1nnc2c(n1)OC(c1ccc(OCC(=O)O)cc1)Nc1ccccc1-2 (stereo unspecified),-45.6%,–
O=C(NCCCN1CCOCC1)c1cc(-c2ccccc2F)no1,20.4% [at 102 µM],–
Cc1ccc(NC(=O)CSc2nc3c([nH]c4ccccc43)c(=O)n2-c2ccccc2)cc1Cl,0.779%,–
CCC1Nc2ncnc(N3CCN(c4ccccc4)CC3)c2N(Cc2ccc(Cl)cc2)C1=O (stereo unspecified),3.93% [at 2.33 µM],–
Cc1ccc(CN(C(=O)COc2ccc(Cl)cc2C)C2CCS(=O)(=O)C2)o1 (stereo unspecified),-30%,–
Cn1c(C(=O)Nc2cccc(C(F)(F)F)c2)cc2c(=O)n3ccccc3nc21,-32.2%,–
COc1ccccc1N1CCN(C2C(=O)c3ccccc3N2C(C)=O)CC1 (stereo unspecified),-29%,–
Cc1nnc(SCC(=O)Nn2cnnc2)s1,2.7% [at 102 µM],–
O=C(COC(=O)Cn1[nH]c(=O)c2ccccc2c1=O)Nc1c(Cl)cccc1C(F)(F)F,2.11% [at 0.501 µM],–
CC1(C)O[C@@H]2[C@H](O1)[C@@H](COS(=O)(=O)O)O[C@H]2n1ccc(=O)[nH]c1=O,2.02% [at 2.33 µM],–
O=C(Cc1ccc([N+](=O)[O-])cc1)Nc1ccc(C(=O)N2CCOCC2)cc1,-23% [at 102 µM],–

Compound,"activity, negative = inhibition",Potency
Cc1cc(C)cc(Nc2ncnc3onc(-c4ccc(F)cc4)c23)c1,-3.93%,–
COc1cc(OC)c(NC(=O)c2cc(S(=O)(=O)N3CCCC3)cn2C)cc1Cl,-6.04%,–
CCc1noc(C)c1C(=O)N1CCN(S(=O)(=O)c2cccc(C(F)(F)F)c2)CC1,9.9% [at 12.7 µM],–
Cc1ccc(C(=O)N2c3ncnn3C3(CCCCC3)[C@@H]3CCCC[C@@H]32)cc1,-3.48%,–
CSCCC(NC(=O)c1ccccc1)C(=O)N1CCCCCCC1 (stereo unspecified),35.6% [at 12.7 µM],–
CC1(C)CC(=O)c2cnc3nc4ccccc4n3c2C1,–,17.8 µM (active)
CC1=C(C(=O)N2CCN(c3cccc(C(F)(F)F)c3)CC2)C2(CCCCC2)OC1=O,-38.2%,–
CCN(CC)CCn1cnc2c1c(=O)[nH]c(=O)n2Cc1ccccc1,20.1% [at 2.33 µM],–
COc1cc(Nc2nc(-c3ccc(OC)c(OC)c3)nc3ccccc23)cc(OC)c1,-2.06%,–
O=C(CSc1oc(-c2ccco2)nc1S(=O)(=O)c1ccccc1)c1ccc(Cl)cc1,-33.3%,–
CC(C)NC(=O)NC(=O)CSc1nnc(-c2ccccc2F)n1N,12.1% [at 102 µM],–
COCCCn1c(CCC(=O)O)ccc1-c1ccc(F)cc1,–,11.2 µM (active)
N#Cc1ccccc1CN1C(=O)S/C(=C/c2cccn2-c2cccc(C(=O)O)c2)C1=O,–,44.7 µM (active)
CN(C1CCS(=O)(=O)C1)S(=O)(=O)c1ccc2ccccc2c1 (stereo unspecified),5.42% [at 102 µM],–
CCN1CCN(CCCNC(=O)c2cnn(-c3ccc(C)cc3C)c2C2CCN(C(=O)OC(C)(C)C)CC2)CC1,8.42%,–
Cc1ccc(Cl)cc1NC(=S)N(CCN(C)C)Cc1cccs1,–,39.8 µM (active)
C#CCOCCOCCOCCNc1nc(N2CCN(C(=O)[C@H](C(C)C)n3cc(CCO)nn3)CC2)nc(N2CCN(C(=O)[C@H](C(C)C)n3cc(CCO)nn3)CC2)n1,–,44.7 µM (active)
CC(C)COc1ccc(C(=O)OCC(=O)NCCC2=CCCCC2)cc1,-4.08% [at 102 µM],–
CCc1cc2c(cc(C(=O)OC)n2Cc2nc(-c3ccc(C)cc3)oc2C)s1,-24.2%,–
Cc1ccc(S(=O)(=O)N2CCN(c3ccccc3)CC2)cc1C,2.79% [at 102 µM],–
Cc1ccccc1CN1CCC(CNC(=O)c2c(C)oc3ncnc(N4CCCCC4)c23)CC1,-14.7%,–
CCOC(=O)c1sc(NC(=O)C2CSC3(C)CCC(=O)N23)nc1C (stereo unspecified),20.6% [at 12.7 µM],–
CCCc1ccc(OCCNC(=O)c2ccco2)cc1,12.8% [at 102 µM],–
COc1ccc(-c2nnc(SCC(=O)Nc3ccc(C(C)C)cc3)nc2-c2ccc(OC)c(OC)c2)cc1OC,-3.65%,–
Cc1ccc(S(=O)(=O)Nc2nc(CN3CCOCC3)nc3sc(C)c(C)c23)cc1,19.1% [at 2.33 µM],–
CCN(CC(=O)Nc1c(F)cccc1F)C(=O)c1ccc(Sc2nncn2C)c([N+](=O)[O-])c1,-3.94% [at 102 µM],–

Compound,"activity, negative = inhibition",Potency
CSCCC(NC(=O)c1ccccc1)C(=O)N1CCN(Cc2ccc(Cl)cc2)CC1 (stereo unspecified),10.6% [at 0.501 µM],–
Cc1nc(-c2ccc(F)cc2)c(CC(=O)Nc2cccc(S(=O)(=O)N3CCOCC3)c2)s1,9.73% [at 0.501 µM],–
CC1=C(C(=O)Nc2cc(C)ccn2)C(c2cnn(C)c2)C2=C(CC(c3ccccc3)CC2=O)N1 (stereo unspecified),13.4%,–
O=C(Nc1nnc(S(=O)(=O)N2CCCc3ccccc32)s1)c1cccc(F)c1,-6.49%,–
COc1ccc(C2NC(=S)NC3=C2CCc2ccccc23)cc1OC (stereo unspecified),–,0.631 µM (active)
Cc1ccc(S(=O)(=O)N(Cc2nc(-c3ccc(Cl)cc3)no2)C2CCCCC2)cc1,19%,–
CCOC(=O)c1ccccc1CN1C(=O)c2ccccc2S1(=O)=O,28.8% [at 102 µM],–
COc1cccc(CNC(=O)C2CCN(S(=O)(=O)c3ccc4c(ccn4C)c3)CC2)c1,9.97%,–
COC(=O)c1ccc(COc2cc([N+](=O)[O-])cc3cccnc23)cc1,-18.3% [at 102 µM],–
COc1ccc(NC(=O)COC(=O)c2n[nH]c3ccccc23)c(OC)c1,3.57% [at 12.7 µM],–
Cc1ccccc1NC(=O)Cn1c(=O)n(CCCCC(=O)NCc2ccccc2Cl)c(=O)c2ccccc21,-25.2%,–
CCOC(=O)c1c(C)oc2nc(C)nc(N3CCN(c4ccc(OC)cc4)CC3)c12,–,12.6 µM (active)
CC(C)Cc1nnc(NC(=O)CCc2ccccc2)s1,–,35.5 µM (active)
O=C(CCS(=O)(=O)c1cc(Br)cc2c1N(C(=O)C1CC1)CC2)Nc1ccc(C(F)(F)F)cc1,-24.3%,–
COCCCNC(=S)NC(=O)c1ccc([N+](=O)[O-])cc1,-14.4%,–
Cc1cccc(NC(=S)Nc2ccc(Cl)c(Cl)c2)c1,2.94% [at 102 µM],–
COc1cccc(NC(=O)C(Sc2nc3ccccc3c(=O)n2CC(C)C)c2ccccc2)c1 (stereo unspecified),–,79.4 µM (active)
Cc1ccc(Nc2nc(N)nc(CN3CCN(Cc4ccccc4)CC3)n2)cc1Cl,–,50.1 µM (active)
CC(C)c1ccc(S(=O)(=O)N2CCN(C(C)C(=O)NC3CCCC3)CC2)cc1 (stereo unspecified),-7.57% [at 2.33 µM],–
CCN1CCN(CCNC(=O)c2ccc3c(c2)NC(=O)/C(=C\c2ccc(OC)c(OC)c2)S3)CC1,4.92% [at 0.0925 µM],–
O=C(CCn1ccc2cc(S(=O)(=O)N3CCCC3)ccc21)NCc1cccc(Cl)c1,-5.24%,–
O=C(Nc1ccc2nc(SCC(=O)N3CCCc4ccccc43)sc2c1)c1ccc(F)cc1,–,inactive
COc1cc(C(=O)N2CCC(c3ccncc3)CC2)cc(OC)c1OC,10.3%,–
O=C(Cn1nc([N+](=O)[O-])nc1Br)NC1CCCCC1,-0.489% [at 102 µM],–
Cc1ccccc1NC(=O)COc1cccc2c1CCNC2=O,2.09% [at 102 µM],–
CCCSc1nc2sc3c(c2c(=O)n1-c1cccc(Br)c1)CC(C)(C)OC3,-29.5%,–

Compound,"activity, negative = inhibition",Potency
N#Cc1ccsc1NC(=O)CN1CCN(S(=O)(=O)c2cc(Cl)ccc2Cl)CC1,–,50.1 µM (active)
CC(C)CC(=O)NC(=S)Nc1cc(C(=O)O)ccc1Cl,10.6%,–
CCC1(C)Cc2c(sc3nc(SC)nc(N)c23)CO1 (stereo unspecified),17.6%,–
CN=C1C=C/C(=N/N=c2\ccn(O)cc2C)C=C1C,–,7.94 µM (active)
COc1cccc(-c2nc(CS(=O)CC(=O)NCc3ccc(F)cc3)c(C)o2)c1 (stereo unspecified),0.381% [at 102 µM],–
O=C1CSC2(C(=O)N(Cc3ccccc3)c3ccccc32)N1c1cccc(F)c1 (stereo unspecified),-26.1%,–
O=C(CN1CCC(O)(c2ccccc2)CC1)Nc1ccc2c(c1)OCCO2,-2.46% [at 102 µM],–
O=C1[C@@H]2C(Cc3ccc(O)cc3)NC3(C(=O)Nc4ccc(F)cc43)[C@@H]2C(=O)N1c1ccc(F)cc1 (stereo partly specified),-37.6% [at 12.7 µM],–
CCCCN(C(=O)c1ccc(C)o1)c1c(N)n(CCCC)c(=O)[nH]c1=O,4.93% [at 0.501 µM],–
COc1ccc(C)cc1NC(=O)CCc1c(C)nn(-c2ccc(N3CCOCC3)nn2)c1C,-3.72%,–
CCCNC(=O)CCC(=O)N1Cc2ccccc2Oc2ncccc21,-5.24%,–
COc1cc(NC(=O)Nc2ccc(C)cc2)cc([N+](=O)[O-])c1,9.42% [at 2.33 µM],–
CCC(C)N(C(=O)CSc1ncnc2c1cnn2-c1ccccc1)C1CCS(=O)(=O)C1 (stereo unspecified),17.2% [at 2.33 µM],–
Clc1ccc(C2=CSC3=Nc4cccc5cccc(c45)N23)cc1,–,3.55 µM (active)
COc1ccc(-c2nnc(SCC(=O)Nc3cccnc3Cl)n2C)cc1,–,20 µM (active)
COc1ccc(S(=O)(=O)N2CCC(C(=O)NCCC(=O)NCc3cccc(OC)c3)CC2)cc1,7.88% [at 102 µM],–
COc1ccccc1NC(=O)C(=O)c1cc(C)n(-c2ccccc2F)c1C,-41.8%,–
Cc1cccc(N2C(=O)C3C(c4ccccc4)OC4(C(=O)c5ccccc5C4=O)C3C2=O)c1 (stereo unspecified),-13.5%,–
Cn1c2ccc(F)cc2c2nnc(NN)nc21,–,39.8 µM (active)
Cc1cccc(CSc2nnc(C)c(=O)n2N)c1,-12% [at 102 µM],–
O=C(Oc1ccccc1C(=S)N1CCCCC1)c1cc([N+](=O)[O-])cc([N+](=O)[O-])c1,–,3.55 µM (active)
CCCCN1C(=O)c2[nH]nc(-c3ccccc3O)c2C1c1cccc(OCc2ccccc2)c1 (stereo unspecified),-0.0883%,–
COc1cccc(OC)c1C(=O)N1CCN(Cc2cccnc2)CC1,–,7.08 µM (active)
